# Assay results taken from ChEMBL document CHEMBL1961873, “Compounds: GSK PKIS; Assays: Nanosyn kinase panel” (2012).
# Key:
# [1] = target: Dual specificity protein kinase CLK3 (Homo sapiens) (UniProt P49761); settings: at 1 µM;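 further: each value is the mean inhibition of CLK3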
# [2] = target: Dual specificity tyrosine-phosphorylation-regulated kinase 1A (Homo sapiens) (UniProt Q13627); settings: at 0.1 µM
# [3] = target: Dual specificity tyrosine-phosphorylation-regulated kinase 1A (Homo sapiens) (UniProt Q13627); settings: at 1 µM
# [4] = target: Dual specificity tyrosine-phosphorylation-regulated kinase 1B (Homo sapiens) (UniProt Q9Y463); settings: at 0.1 µM
# [5] = target: Dual specificity tyrosine-phosphorylation-regulated kinase 1B (Homo sapiens) (UniProt Q9Y463); settings: at 1 µM
# [6] = target: T1, Dual specificity tyrosine-phosphorylation-regulated kinase 2 (Homo sapiens) (UniProt Q92630); settings: at 0.1 µM
# T1 sequence (whole entry): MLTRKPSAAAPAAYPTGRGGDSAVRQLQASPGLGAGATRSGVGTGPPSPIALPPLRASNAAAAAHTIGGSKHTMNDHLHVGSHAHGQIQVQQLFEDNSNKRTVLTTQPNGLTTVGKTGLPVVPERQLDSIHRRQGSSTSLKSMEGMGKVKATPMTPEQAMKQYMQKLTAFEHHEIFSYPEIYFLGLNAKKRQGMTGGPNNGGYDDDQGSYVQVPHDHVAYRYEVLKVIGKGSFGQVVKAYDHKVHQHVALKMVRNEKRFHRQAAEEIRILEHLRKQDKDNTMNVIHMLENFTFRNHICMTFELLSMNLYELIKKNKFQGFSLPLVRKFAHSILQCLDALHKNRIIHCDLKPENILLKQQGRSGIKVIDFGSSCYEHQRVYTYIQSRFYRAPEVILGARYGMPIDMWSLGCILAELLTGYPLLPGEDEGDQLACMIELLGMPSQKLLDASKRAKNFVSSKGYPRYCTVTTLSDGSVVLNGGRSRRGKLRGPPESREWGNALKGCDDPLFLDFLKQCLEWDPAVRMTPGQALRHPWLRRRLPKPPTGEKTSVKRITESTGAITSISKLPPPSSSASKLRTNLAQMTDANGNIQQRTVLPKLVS
# [7] = target: T1, Dual specificity tyrosine-phosphorylation-regulated kinase 2 (Homo sapiens); settings: at 1 µM
# [8] = target: Glycogen synthase kinase-3 alpha (Homo sapiens) (UniProt P49840); settings: at 0.1 µM
# [9] = target: Glycogen synthase kinase-3 alpha (Homo sapiens) (UniProt P49840); settings: at 1 µM
# [10] = target: Glycogen synthase kinase-3 beta (Homo sapiens) (UniProt P49841); settings: at 0.1 µM
# [11] = target: Glycogen synthase kinase-3 beta (Homo sapiens) (UniProt P49841); settings: at 1 µM
# [12] = target: Homeodomain-interacting protein kinase 1 (Homo sapiens) (UniProt Q86Z02); settings: at 0.1 µM
# [13] = target: Homeodomain-interacting protein kinase 1 (Homo sapiens) (UniProt Q86Z02); settings: at 1 µM
# [14] = target: T2, Homeodomain-interacting protein kinase 4 (Homo sapiens) (UniProt Q8NE63); settings: at 0.1 µM
# T2 sequence (whole entry): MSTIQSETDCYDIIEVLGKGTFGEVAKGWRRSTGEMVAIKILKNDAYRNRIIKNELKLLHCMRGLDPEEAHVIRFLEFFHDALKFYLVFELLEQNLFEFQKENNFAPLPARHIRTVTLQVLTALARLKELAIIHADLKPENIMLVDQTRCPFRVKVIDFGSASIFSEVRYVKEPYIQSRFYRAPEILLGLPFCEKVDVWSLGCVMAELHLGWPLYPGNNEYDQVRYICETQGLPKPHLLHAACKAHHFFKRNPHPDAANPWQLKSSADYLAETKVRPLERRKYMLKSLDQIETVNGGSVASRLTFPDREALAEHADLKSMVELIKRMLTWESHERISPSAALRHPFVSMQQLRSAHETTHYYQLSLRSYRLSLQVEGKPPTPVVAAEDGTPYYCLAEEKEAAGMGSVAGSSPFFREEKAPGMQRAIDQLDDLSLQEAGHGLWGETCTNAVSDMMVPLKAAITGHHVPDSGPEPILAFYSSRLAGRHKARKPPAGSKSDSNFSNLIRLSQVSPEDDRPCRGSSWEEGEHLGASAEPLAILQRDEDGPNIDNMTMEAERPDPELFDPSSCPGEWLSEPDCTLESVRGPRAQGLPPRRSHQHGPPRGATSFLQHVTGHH
# [15] = target: T2, Homeodomain-interacting protein kinase 4 (Homo sapiens); settings: at 1 µM
# [16] = target: Mitogen-activated protein kinase 9 (Homo sapiens) (UniProt P45984); settings: at 0.1 µM
# [17] = target: Mitogen-activated protein kinase 9 (Homo sapiens) (UniProt P45984); settings: at 1 µM
# [18] = target: Mitogen-activated protein kinase 1 (Homo sapiens) (UniProt P28482); settings: at 0.1 µM
# [19] = target: Mitogen-activated protein kinase 1 (Homo sapiens) (UniProt P28482); settings: at 1 µM
# [20] = target: Mitogen-activated protein kinase 3 (Homo sapiens) (UniProt P27361); settings: at 0.1 µM;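 further: each value is a mean inhibition figure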
# Mitogen-activated protein kinase 3 (Homo sapiens), sequence (P27361 whole entry): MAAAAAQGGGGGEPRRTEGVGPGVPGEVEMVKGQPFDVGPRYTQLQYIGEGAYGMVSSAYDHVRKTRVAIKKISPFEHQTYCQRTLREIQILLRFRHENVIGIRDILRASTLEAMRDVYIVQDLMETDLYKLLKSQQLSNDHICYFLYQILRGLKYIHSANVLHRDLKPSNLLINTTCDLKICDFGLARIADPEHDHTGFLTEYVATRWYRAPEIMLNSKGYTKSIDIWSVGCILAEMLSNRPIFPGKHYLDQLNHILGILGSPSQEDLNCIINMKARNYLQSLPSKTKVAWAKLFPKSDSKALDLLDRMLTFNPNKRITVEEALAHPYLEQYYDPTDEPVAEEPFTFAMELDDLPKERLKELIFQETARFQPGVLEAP
# Glycogen synthase kinase-3 alpha (Homo sapiens), sequence (P49840 2-483 limits assumed): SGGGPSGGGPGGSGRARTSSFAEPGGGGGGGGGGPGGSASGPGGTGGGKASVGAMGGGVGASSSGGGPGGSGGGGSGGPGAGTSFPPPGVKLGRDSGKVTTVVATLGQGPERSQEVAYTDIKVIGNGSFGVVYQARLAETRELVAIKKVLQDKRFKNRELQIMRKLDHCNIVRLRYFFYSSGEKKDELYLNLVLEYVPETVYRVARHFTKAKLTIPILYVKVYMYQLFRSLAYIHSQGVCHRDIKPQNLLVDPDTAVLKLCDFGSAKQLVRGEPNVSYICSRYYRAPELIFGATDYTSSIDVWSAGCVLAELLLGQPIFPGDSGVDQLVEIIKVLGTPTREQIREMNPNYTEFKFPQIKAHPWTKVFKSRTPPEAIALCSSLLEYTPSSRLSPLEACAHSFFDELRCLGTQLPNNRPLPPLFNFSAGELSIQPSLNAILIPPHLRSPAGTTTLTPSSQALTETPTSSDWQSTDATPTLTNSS
# Glycogen synthase kinase-3 beta (Homo sapiens), sequence (P49841 whole entry, looked up): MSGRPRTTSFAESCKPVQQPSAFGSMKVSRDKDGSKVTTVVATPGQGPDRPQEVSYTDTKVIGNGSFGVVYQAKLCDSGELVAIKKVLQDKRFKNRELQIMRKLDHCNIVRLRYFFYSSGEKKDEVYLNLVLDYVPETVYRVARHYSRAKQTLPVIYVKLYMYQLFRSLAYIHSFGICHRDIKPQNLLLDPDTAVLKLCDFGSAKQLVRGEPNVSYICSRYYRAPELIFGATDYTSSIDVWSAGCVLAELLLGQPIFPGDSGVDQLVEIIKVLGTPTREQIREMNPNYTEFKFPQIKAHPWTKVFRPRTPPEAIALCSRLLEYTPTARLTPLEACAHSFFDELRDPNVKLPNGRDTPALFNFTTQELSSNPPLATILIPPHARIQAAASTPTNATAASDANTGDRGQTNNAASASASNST
# Mitogen-activated protein kinase 9 (Homo sapiens), sequence (P45984 whole entry, looked up): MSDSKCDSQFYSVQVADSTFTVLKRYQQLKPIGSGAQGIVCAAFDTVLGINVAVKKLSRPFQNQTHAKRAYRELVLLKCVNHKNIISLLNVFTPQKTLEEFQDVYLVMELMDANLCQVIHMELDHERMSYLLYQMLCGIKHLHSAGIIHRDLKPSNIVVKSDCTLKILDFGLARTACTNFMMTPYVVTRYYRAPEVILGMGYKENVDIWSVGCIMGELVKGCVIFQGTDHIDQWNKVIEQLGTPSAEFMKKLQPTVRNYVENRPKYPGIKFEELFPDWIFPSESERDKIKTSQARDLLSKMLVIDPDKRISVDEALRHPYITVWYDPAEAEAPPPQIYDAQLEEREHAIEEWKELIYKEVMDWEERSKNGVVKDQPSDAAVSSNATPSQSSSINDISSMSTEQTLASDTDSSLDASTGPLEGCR
# Dual specificity protein kinase CLK3 (Homo sapiens), sequence (P49761 whole entry, looked up): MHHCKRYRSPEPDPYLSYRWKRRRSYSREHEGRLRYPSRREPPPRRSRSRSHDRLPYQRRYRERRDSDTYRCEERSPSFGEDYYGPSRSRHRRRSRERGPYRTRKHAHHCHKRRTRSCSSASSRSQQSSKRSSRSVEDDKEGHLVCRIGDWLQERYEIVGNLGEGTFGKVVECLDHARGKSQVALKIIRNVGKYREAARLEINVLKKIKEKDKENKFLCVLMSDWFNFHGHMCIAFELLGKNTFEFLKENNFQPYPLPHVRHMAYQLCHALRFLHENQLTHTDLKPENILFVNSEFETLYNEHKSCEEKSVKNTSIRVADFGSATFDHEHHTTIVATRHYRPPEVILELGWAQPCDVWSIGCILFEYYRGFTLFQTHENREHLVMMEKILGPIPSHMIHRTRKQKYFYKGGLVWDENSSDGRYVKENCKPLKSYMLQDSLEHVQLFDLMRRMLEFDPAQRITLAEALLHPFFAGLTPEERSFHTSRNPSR
# Dual specificity tyrosine-phosphorylation-regulated kinase 1B (Homo sapiens), sequence (Q9Y463 whole entry, looked up): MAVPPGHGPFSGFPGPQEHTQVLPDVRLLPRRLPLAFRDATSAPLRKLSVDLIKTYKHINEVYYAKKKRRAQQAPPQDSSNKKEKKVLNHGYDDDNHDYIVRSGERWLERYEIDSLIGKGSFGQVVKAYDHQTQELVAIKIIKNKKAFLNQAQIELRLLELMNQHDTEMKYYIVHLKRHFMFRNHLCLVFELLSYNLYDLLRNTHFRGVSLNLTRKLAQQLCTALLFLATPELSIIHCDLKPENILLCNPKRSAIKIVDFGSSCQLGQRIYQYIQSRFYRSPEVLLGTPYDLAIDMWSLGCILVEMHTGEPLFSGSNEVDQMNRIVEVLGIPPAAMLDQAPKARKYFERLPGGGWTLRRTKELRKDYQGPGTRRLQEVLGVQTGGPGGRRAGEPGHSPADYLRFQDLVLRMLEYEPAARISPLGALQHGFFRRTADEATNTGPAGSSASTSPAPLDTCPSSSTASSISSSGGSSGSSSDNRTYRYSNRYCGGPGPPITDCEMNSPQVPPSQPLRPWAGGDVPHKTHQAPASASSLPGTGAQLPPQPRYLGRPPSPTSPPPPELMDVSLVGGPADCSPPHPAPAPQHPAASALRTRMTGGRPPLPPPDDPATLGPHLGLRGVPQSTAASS
# Mitogen-activated protein kinase 1 (Homo sapiens), sequence (P28482 whole entry): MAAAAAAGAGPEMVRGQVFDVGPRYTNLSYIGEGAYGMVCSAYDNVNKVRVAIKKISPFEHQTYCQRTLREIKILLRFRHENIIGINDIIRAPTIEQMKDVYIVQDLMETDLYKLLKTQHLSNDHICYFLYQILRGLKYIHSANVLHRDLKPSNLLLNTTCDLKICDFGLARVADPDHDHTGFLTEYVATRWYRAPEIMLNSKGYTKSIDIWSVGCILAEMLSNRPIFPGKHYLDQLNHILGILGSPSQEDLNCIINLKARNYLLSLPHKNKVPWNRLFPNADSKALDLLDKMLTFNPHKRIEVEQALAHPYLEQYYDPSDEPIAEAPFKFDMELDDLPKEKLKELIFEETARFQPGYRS
# Homeodomain-interacting protein kinase 1 (Homo sapiens), sequence (Q86Z02 whole entry, looked up): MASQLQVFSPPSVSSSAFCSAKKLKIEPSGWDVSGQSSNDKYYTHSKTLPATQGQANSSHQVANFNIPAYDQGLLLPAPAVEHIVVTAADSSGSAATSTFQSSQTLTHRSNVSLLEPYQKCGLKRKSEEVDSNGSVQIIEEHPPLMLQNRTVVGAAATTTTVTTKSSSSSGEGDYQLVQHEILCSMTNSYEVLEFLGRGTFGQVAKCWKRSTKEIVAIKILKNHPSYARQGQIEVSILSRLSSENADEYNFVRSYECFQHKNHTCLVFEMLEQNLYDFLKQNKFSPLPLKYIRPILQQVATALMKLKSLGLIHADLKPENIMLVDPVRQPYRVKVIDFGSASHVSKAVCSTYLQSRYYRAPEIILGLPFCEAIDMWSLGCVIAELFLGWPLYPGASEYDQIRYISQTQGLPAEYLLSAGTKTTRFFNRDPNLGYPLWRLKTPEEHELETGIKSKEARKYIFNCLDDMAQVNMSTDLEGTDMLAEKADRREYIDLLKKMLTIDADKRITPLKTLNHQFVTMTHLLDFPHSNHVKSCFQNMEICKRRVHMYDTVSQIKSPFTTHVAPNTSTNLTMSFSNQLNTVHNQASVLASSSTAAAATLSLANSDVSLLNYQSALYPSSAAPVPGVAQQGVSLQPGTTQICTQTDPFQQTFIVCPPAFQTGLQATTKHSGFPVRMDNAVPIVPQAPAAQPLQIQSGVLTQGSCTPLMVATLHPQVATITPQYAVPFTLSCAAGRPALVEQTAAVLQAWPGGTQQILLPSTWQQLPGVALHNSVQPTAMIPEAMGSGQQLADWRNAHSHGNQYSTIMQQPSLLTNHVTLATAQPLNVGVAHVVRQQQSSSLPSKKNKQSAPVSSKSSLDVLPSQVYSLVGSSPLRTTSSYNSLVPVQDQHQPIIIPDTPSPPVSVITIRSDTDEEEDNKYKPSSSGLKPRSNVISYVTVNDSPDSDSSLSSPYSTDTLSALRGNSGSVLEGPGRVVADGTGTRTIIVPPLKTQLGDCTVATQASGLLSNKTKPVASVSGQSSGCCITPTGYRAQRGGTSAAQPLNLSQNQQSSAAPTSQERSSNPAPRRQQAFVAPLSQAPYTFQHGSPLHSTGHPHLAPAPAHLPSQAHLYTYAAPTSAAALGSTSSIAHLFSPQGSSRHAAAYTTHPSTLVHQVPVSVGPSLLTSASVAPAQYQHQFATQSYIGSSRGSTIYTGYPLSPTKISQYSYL
SMILES,inhibition [1],inhibition [2],inhibition [3],inhibition [4],inhibition [5],inhibition [6],inhibition [7],inhibition [8],inhibition [9],inhibition [10],inhibition [11],inhibition [12],inhibition [13],inhibition [14],inhibition [15],inhibition [16],inhibition [17],inhibition [18],inhibition [19],inhibition [20]
CCn1c(-c2nonc2N)nc2c(C#CC(C)(C)O)ncc(OCC3CCNCC3)c21,-1.7%,-3.13%,1.2%,-4.04%,-0.01%,1.35%,1.98%,12.9%,53.9%,11.9%,55.4%,0.15%,19.7%,1.95%,11.1%,2.04%,2.67%,5.25%,4.1%,5.07%
COc1cc(C=NNc2ncnc3c2cnn3Cc2ccccc2)ccc1O,9.8%,3.11%,9.48%,3.37%,8.92%,-4.67%,-1.79%,5.54%,19.6%,5.36%,17.7%,-2.83%,1.68%,-0.49%,2.59%,-0.98%,-0.48%,2.37%,-6.99%,-2.79%
Nc1nonc1-c1nc2cnccc2n1C1CCCCC1,2.98%,34.3%,78%,23.4%,71.2%,-2.75%,-0.12%,66.1%,90.8%,62.5%,90%,-0.6%,16.1%,0.63%,10.3%,-0.52%,-0.67%,-1.37%,1.38%,-0.87%
CCn1c(-c2nonc2N)nc2c(C#CCN)ncc(OCCCN)c21,-1.34%,1.67%,4.43%,5.17%,7.49%,-2.75%,-1.66%,0.52%,9.28%,3.41%,14.4%,3.64%,2.54%,1.45%,2.86%,-2.82%,-3.07%,-2.43%,-4.85%,-3.01%
Fc1ccc(-c2ncn(C3CCNCC3)c2-c2ccnc(Oc3ccccc3)n2)cc1,-4.71%,-2.73%,-2.33%,-4.97%,-5.21%,1.43%,0.78%,-1.47%,-2.08%,-2.46%,-1.88%,-7.18%,-6.2%,0.38%,2.3%,–,–,2.78%,6.09%,2.44%
COc1cc2c(cc1Nc1nc(Nc3ccsc3C(N)=O)c3cc[nH]c3n1)N(C(=O)CN(C)C)CCC2,2.92%,-1.83%,0.58%,-0.31%,4.64%,-0.67%,-2.75%,1.22%,0.89%,1.05%,2.63%,-2.33%,5.85%,2.25%,5.44%,3.02%,8.04%,–,–,2.93%
NS(=O)(=O)c1ccc(-c2ccc3c(NC(=O)C4CC4)n[nH]c3c2)cc1,2.75%,2.37%,5.69%,0.86%,3.29%,1.63%,3.47%,5.27%,8.87%,4.15%,7.66%,2.52%,7.94%,3.34%,4.2%,3.73%,4.23%,2.15%,3%,1.44%
Cc1cc(-c2ccco2)cc(C)c1/C=C/c1cncc(-c2nn[nH]n2)c1,0.08%,-0.27%,2.81%,-0.75%,0.15%,-0.1%,-1.43%,0.36%,0.72%,0.5%,0.28%,-3.37%,-0.75%,-0.32%,-0.04%,1.02%,0.6%,1.32%,2.18%,3.63%
COc1cccc(-n2ncc3c(N/N=C/c4ccncc4)ncnc32)c1,19.3%,28.7%,72.3%,16.2%,53.9%,14.2%,58.9%,85.7%,90%,83.4%,89.2%,26.6%,69.8%,19.6%,61.3%,0.79%,11.2%,5.32%,7.16%,4.96%
COc1cccc(COc2cc(-n3cnc4ccccc43)sc2C(N)=O)c1,-0.91%,0.34%,-0.09%,-0.5%,-2.7%,-0.21%,-2.08%,1.06%,3.48%,0.09%,2.12%,-6.56%,1.66%,-0.59%,2.84%,2.36%,-2.62%,1.13%,1.97%,2.69%
CCn1c(-c2nonc2N)nc2c(C#CC(C)(C)O)nc(O[C@@H](CN)c3ccccc3)cc21,1.71%,1.79%,7.95%,2.3%,9.96%,-1.27%,0.08%,52.7%,86.1%,53.4%,84.6%,10.4%,55.3%,3.23%,36.3%,2.01%,1.01%,-1.73%,5.15%,0.9%
NC(=O)c1sc(-n2cnc3cc(C(F)(F)F)ccc32)cc1OCc1ccccc1Br,-0.53%,-0.2%,1.95%,-0.04%,0.72%,1.75%,0.34%,1.61%,2.55%,1.16%,2.38%,-3.51%,0.77%,-0.26%,2.95%,0.9%,1.72%,0.51%,2.13%,3.5%
CCn1c(-c2nonc2N)nc2c(C#CC(C)(C)O)ncc(OC[C@@H]3CCCN3)c21,-0.53%,-0.49%,-0.73%,-2.29%,-1.07%,0.4%,-2.07%,9.78%,44.4%,9.2%,46.9%,-6.24%,6.03%,0.03%,0.31%,-0.05%,0.92%,1.59%,1.3%,1.69%
NS(=O)(=O)c1ccc(N/C=C2\C(=O)Nc3ccc4ncsc4c32)cc1,9.47%,21.7%,74.4%,9.26%,44.9%,6.51%,29%,25.2%,62.8%,26.1%,65.1%,3.83%,34.7%,1.88%,11.8%,5.59%,20.2%,8.37%,31.1%,5.66%
